Measured values taken from PubChem BioAssay AID1159580 (chemical genetic matrix, 2015).
Values joined by “and” are separate entries in the source; they are usually repeats but may differ in a detail not shown here. Equal entries are not always repeated. In all, about 5,500 compounds went through this assay and about 2,000 (36%) were called active. Roughly 18% stayed inconclusive and do not appear here. Rule as the data show it: active = normalized growth mostly below about 0.91 (no sharp cut-off); inconclusive = no clear call, values can overlap the other calls; inactive = mostly above about 0.92. This is one part of the list.

Experiment: chemical genetic growth profiling, strain panel (AID 1159580);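 also: tested at 20 µM; growth read once vehicle control cultures reached saturation at 30 °C; 1 = growth at the plate median or of vehicle wells; lower values mean less growth of the strain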
Conditions: S. cerevisiae deletion strains, growth OD

Measured: normalized growth

CC(=O)C1CCC2C3CCC4C[C@H](O)CCC4(C)C3C[C@H](O)C12C (some centres not stated)
inactive: locus YAL013W, strain DEP1, stronger effect = lower value 1.03 | locus YAL021C, strain ccr4, stronger effect = lower value 0.96 | locus YAL026C, strain drs2, stronger effect = lower value 0.984 | locus YAL030W, strain snc1, stronger effect = lower value 0.971 | locus YBL061C, strain skt5, stronger effect = lower value 0.989 | locus YBR009C, strain hhf1, stronger effect = lower value 0.963 | locus YBR021W, strain FUR4, stronger effect = lower value 1.02 | locus YBR023C, strain chs3, stronger effect = lower value 0.989 | locus YBR171W, strain sec66, stronger effect = lower value 0.961 | locus YBR229C, strain ROT2, stronger effect = lower value 1.03 | locus YBR231C, strain swc5, stronger effect = lower value 0.993 | locus YBR279W, strain paf1, stronger effect = lower value 0.98 | locus YCL011C, strain gbp2, stronger effect = lower value 0.957 | locus YCL016C, strain dcc1, stronger effect = lower value 0.97 | locus YCL029C, strain bik1, stronger effect = lower value 1 | locus YCL069W, strain vba3, stronger effect = lower value 0.968 | locus YCR088W, strain abp1, stronger effect = lower value 0.972 | locus YDL005C, strain med2, stronger effect = lower value 0.971 | locus YDL035C, strain GPR1, stronger effect = lower value 1.09 | locus YDL040C, strain nat1, stronger effect = lower value 0.982 | locus YDL074C, strain BRE1, stronger effect = lower value 1.16 | locus YDL101C, strain DUN1, stronger effect = lower value 1.02 | locus YDL134C, strain PPH21, stronger effect = lower value 1.05 | locus YDL185W, strain tfp1, stronger effect = lower value 0.999 | locus YDL192W, strain arf1, stronger effect = lower value 1.02 | locus YDR001C, strain nth1, stronger effect = lower value 0.956 | locus YDR069C, strain doa4, stronger effect = lower value 0.945 | locus YDR101C, strain arx1, stronger effect = lower value 1.01 | locus YDR137W, strain rgp1, stronger effect = lower value 0.966 | locus YDR150W, strain NUM1, stronger effect = lower value 1.04 | locus YDR159W, strain sac3, stronger effect = lower value 0.982 | locus YDR162C, strain NBP2, stronger effect = lower value 1.04 | locus YDR195W, strain ref2 0.956 | locus YDR297W, strain sur2, stronger effect = lower value 0.976 | locus YDR318W, strain mcm21, stronger effect = lower value 1.02 | locus YDR334W, strain swr1, stronger effect = lower value 0.962 | locus YDR335W, strain msn5, stronger effect = lower value 0.982 | locus YDR388W, stronger effect = lower value 1.01 | locus YDR392W, strain spt3, stronger effect = lower value 0.978 | locus YDR502C, strain sam2, stronger effect = lower value 1.01 | locus YEL003W, strain gim4, stronger effect = lower value 0.979 | locus YEL037C, strain rad23, stronger effect = lower value 0.972 | locus YEL061C, strain CIN8 (second series), stronger effect = lower value 0.973 | locus YEL061C, strain CIN8, stronger effect = lower value 1.03 | locus YER015W, strain faa2, stronger effect = lower value 0.968 | locus YER016W, strain bim1, stronger effect = lower value 0.971 | locus YER110C, stronger effect = lower value 0.987 | locus YER111C, strain swi4, stronger effect = lower value 0.978 | locus YER155C, strain BEM2 (second series), stronger effect = lower value 0.979 | locus YER155C, strain BEM2, stronger effect = lower value 1.02 | locus YER167W, strain BCK2, stronger effect = lower value 1.02 | locus YFR010W, strain ubp6, stronger effect = lower value 0.975 | locus YGL078C, strain dbp3, stronger effect = lower value 0.995 | locus YGL086W, strain mad1, stronger effect = lower value 1.01 | locus YGL167C, strain pmr1, stronger effect = lower value 0.96 | locus YGL173C, strain kem1, stronger effect = lower value 0.965 | locus YGL227W, strain vid30, stronger effect = lower value 0.972 | locus YGL240W, strain doc1, stronger effect = lower value 0.984 | locus YGL248W, strain PDE1, stronger effect = lower value 1.08 | locus YGL253W, strain hxk2, stronger effect = lower value 0.963 | locus YGR078C, strain PAC10, stronger effect = lower value 1.07 | locus YGR135W, strain pre9, stronger effect = lower value 0.998 | locus YGR252W, strain gcn5, stronger effect = lower value 1.06 | locus YHR013C, strain ard1, stronger effect = lower value 0.942 | locus YHR027C, strain rpn1, stronger effect = lower value 0.971 | locus YHR030C, strain SLT2, stronger effect = lower value 1.01 | locus YHR079C, strain IRE1 (second series), stronger effect = lower value 1.01 | locus YHR079C, strain IRE1, stronger effect = lower value 1.02 | locus YHR094C, strain hxt1, stronger effect = lower value 1 | locus YHR129C, strain ARP1, stronger effect = lower value 1.04 | locus YHR142W, strain chs7, stronger effect = lower value 0.953 | locus YHR200W, strain rpn10, stronger effect = lower value 1.01 | locus YIL066C, strain RNR3, stronger effect = lower value 1.04 | locus YIL073C, strain SPO22, stronger effect = lower value 1.12 | locus YIL125W, strain kgd1, stronger effect = lower value 1.01 | locus YIR030C, strain dcg1, stronger effect = lower value 1.01 | locus YJL092W, strain hpr5, stronger effect = lower value 0.964 | locus YJL095W, strain BCK1 (second series), stronger effect = lower value 0.961 | locus YJL095W, strain BCK1, stronger effect = lower value 1.07 and 1.01 | locus YJL115W, strain asf1, stronger effect = lower value 0.963 | locus YJL129C, strain trk1, stronger effect = lower value 0.968 | locus YJL134W, strain LCB3, stronger effect = lower value 1.01 | locus YJL154C, strain vps35, stronger effect = lower value 0.968 | locus YJL164C, strain tpk1, stronger effect = lower value 0.96 | locus YJL166W, strain qcr8, stronger effect = lower value 0.975 | locus YJL168C, strain set2, stronger effect = lower value 0.987 | locus YJL187C, strain SWE1 (second series), stronger effect = lower value 1.04
